Compound activity: PubChem BioAssay, several laboratories
PostGolgi yeast: phenotypic screen on post-Golgi transport, primary screen. 98,000 compounds, 0.9% hits. post-Golgi transport phenotypic cell assay. inhibition, % at 10 µM;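 further: yeast cells grown in 1536-well plates; yeast grown about 18 h at 30C before absorbance read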
hDAT+cocaine: changed hDAT dopamine uptake under cocaine IC80, either direction, primary screen, cocaine antagonist project, cell-based, LLC-PK1 hDAT, [14C]-dopamine uptake, MLSMR. Sodium-dependent dopamine transporter (Homo sapiens), Q01959. LLC-PK1 hDAT cells, [14C]-dopamine uptake with cocaine IC80; actives deviate in either direction. B-score at 10 µM. 110,000 compounds, 1.3% hits. AID 449768, 2010;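 active means Z score or B-score, a plate-position-corrected score, falls beyond the plate's 99.7% confidence bounds, in either direction; inactive means both scores lie inside the 99.7% bounds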;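 further: scored against the spread of the other compound wells on the same plate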
Target sequence (Q01959 whole entry, looked up): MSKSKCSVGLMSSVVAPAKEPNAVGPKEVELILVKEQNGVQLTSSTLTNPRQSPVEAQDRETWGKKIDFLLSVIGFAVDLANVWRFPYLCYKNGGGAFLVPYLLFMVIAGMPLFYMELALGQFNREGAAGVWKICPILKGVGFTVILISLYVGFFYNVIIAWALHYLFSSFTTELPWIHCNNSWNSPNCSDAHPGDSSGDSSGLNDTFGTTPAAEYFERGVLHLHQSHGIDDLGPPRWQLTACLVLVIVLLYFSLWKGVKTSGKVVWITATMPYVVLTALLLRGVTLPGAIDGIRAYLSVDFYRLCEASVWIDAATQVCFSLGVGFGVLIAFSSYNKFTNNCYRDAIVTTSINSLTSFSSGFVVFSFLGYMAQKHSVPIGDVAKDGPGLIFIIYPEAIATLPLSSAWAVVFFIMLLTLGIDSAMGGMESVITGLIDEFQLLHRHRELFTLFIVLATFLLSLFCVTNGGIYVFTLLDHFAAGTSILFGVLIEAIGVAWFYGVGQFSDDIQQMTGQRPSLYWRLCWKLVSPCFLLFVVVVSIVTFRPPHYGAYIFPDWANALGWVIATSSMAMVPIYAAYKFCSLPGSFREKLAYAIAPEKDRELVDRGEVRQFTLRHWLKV
PostGolgi ctrl: growth inhibition of yeast control strain, primary screen, counter-screen for post-Golgi transport modulator project; efflux-deficient yeast background strain, growth absorbance A615, 16 h; inhibition, % at 10 µM; 98,000 compounds, 5% hits
TNAP act DEA: human TNAP enzyme activators, primary screen, biochemical, luminescent, intermediate phosphate acceptor level | Alkaline phosphatase, tissue-nonspecific isozyme (Homo sapiens), P05186 | activation factor at 20 µM | 64,000 tested, under 10 active | AID 813, 2007 | purified TNAP, CDP-star luminescence, 100 mM DEA, 30 min; hits give high values; scale: 0 levamisole-inhibited, 1 vehicle-only enzyme;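 active means activation factor of at least 2 at 20 µM, relative to controls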
Smad3 FoxH1 inh: Smad3/FoxH1 peptide binding inhibitors, primary screen, biochemical, TR-FRET; 88,000 compounds, 0.29% hits; TR-FRET Smad3/Dy647-FoxH1 peptide binding, europium anti-His; inhibition, % at 25 µM;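 active means compounds that reduce the energy-transfer binding signal between the protein and its labelled peptide by more than half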;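 further: 0% = Smad3 plus labelled peptide maximal FRET and 100% = peptide-only background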
Cav3 T inh: Cav3.2 calcium influx blockers – cell-based, Fluo-4 calcium fluorescence, FDSS, MLSMR library, primary screen; Cav3.2-expressing cells; hits give low values; B-score at 10 µM; AID 449739, 2010; 100,000 compounds, 4% hits; Voltage-dependent T-type calcium channel subunit alpha-1H (Homo sapiens), O95180;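 active means single-dose well whose peak fluorescence ratio is a statistical outlier from its plate by either plate-standardised score or position-corrected B-score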
Starred values were filed as active, the others as inactive; x = no result given. Compounds with a hit are over-represented: about 8.7% of the library has one in this group of screens. Unless noted, no stated cut-off is given here; in the data, active means inhibition above about 30%; inactive means the rest.

SMILES	PostGolgi yeast	hDAT+cocaine	PostGolgi ctrl	TNAP act DEA	Smad3 FoxH1 inh	Cav3 T inh
Clc1ccccc1-c1nc(-c2ccccc2)n[nH]1	17.0	2.7	-5.2	0.3	7.4	-0.953
Cc1c(C)c2cc(Cl)c(O)c(CN3CCCCC3)c2oc1=O	-34.6	0.0851	7.4	0.9	3.3	-0.263
Cc1ccccc1NC(=O)c1sc2nc3c(c(-c4ccco4)c2c1N)CCC3	0.2	0.777	7.4	x	1.5	-3.32
CC1(C)CC(=O)c2cnc(NC(=O)Cc3ccc(Cl)cc3)nc2C1	5.5	0.338	-4.6	0.8	8.0	x
CCOC(=O)c1cc(CC)sc1NC(=O)COC	2.1	-0.448	11.3	1	-14.1	-0.0183
CN(C(=O)c1ccccc1Cl)C1CCCCC1	-4.0	0.142	17.9	0.9	-3.6	-1.01
CCC(Sc1nnc(-c2ccc(C)c(Cl)c2)n1CC)C(=O)Nc1nccs1 (stereo not given)	-2.9	1.75	22.1	0.9	9.9	-5.74*
N#Cc1c(NCCN)nc(NCc2ccccc2)c2c1CCN(Cc1ccccc1)C2	x	0.271	x	1	12.8	-1.23
Oc1ccccc1-c1nnc(COc2ccccc2)o1	-1.1	-0.386	-2.0	0.9	8.5	-1.05
COc1ccc(NC(=O)Nc2ccc(N3CCCC3=O)cc2)cc1OC	5.2	-0.203	4.3	0.9	2.9	1.24
COC(=O)c1nn(-c2ccccc2)c(Cl)c1/C=N/OCc1ccc(C)cc1	-2.7	1.61*	17.9	x	x	-1.66
COc1cc(OC)c2c(c1)OC(c1ccc(OC)c(OC)c1)C(O)C2=O (stereo not given)	-6.6	-0.257	0.7	0.9	-11.9	-0.241
COC(=O)C1=C(C)NC2=C(C(=O)CCC2)C1c1cn(Cc2ccc(Br)cc2)nc1-c1ccccc1 (stereo not given)	-6.7	1.35	3.0	x	x	-7.32*
O=C(Cn1nnc(-c2cccs2)n1)N1CCc2ccccc2C1	23.4	0.297	1.2	0.9	-4.3	x
Cc1ccc(NCc2nc3ccccc3n2C)cc1	-0.9	-1.28	33.7*	0.9	-1.1	-0.193
Cc1ccc(C(=O)OCn2ncc(Cl)c(Cl)c2=O)cc1	93.4*	-1.69	48.9*	x	x	-2.14
CC1CCc2ccccc2N1C(=O)c1cccs1 (stereo not given)	4.1	-7.3*	10.5	1	1.7	-1.17
COc1ccccc1C(=O)Nc1cccc(-c2cn3ccsc3n2)c1	2.2	-0.185	38.2*	0.9	12.0	0.186
COc1cccc(CNC(=O)CSCc2cnn(-c3ccccc3)c2-n2cccc2)c1	-2.9	-0.0972	23.4	x	-16.7	-5.29*
S=C(Nc1cccc(Cl)c1)Nc1ccccc1Oc1ccccc1	15.6	-0.109	15.0	x	x	-7.23*
CCC(C)NC(=O)c1c(N)n(/N=C/c2ccccn2)c2nc3ccccc3nc12 (stereo not given)	1.2	1.71	37.4*	0.9	-8.8	0.54
O=C(CSc1ncn[nH]1)N(C1CCCCC1)C1CCCCC1	-1.7	0.247	-0.6	x	8.1	-1.08
c1ccc(C(c2nnnn2Cc2ccco2)N2CCN(c3nc4ccccc4s3)CC2)cc1 (stereo not given)	x	1.65	x	x	3.8	-3.39*
Cc1cc(C)c(S(=O)(=O)NCCn2ccc3ccccc32)c(C)c1	-0.2	-0.0212	56.9*	x	2.3	-0.345
CCc1ccc(S(=O)(=O)Nc2ccc(O)c3c(=O)cc(-c4ccccc4Cl)oc23)cc1	x	0.0741	x	x	x	-1.74
Cc1ccc(-c2c3c(nc4sc(C(N)=O)c(N)c24)CCC3)cc1	5.3	-0.0104	50.5*	x	2.0	0.625
O=C(NCCC(c1ccccc1)c1ccccc1)c1ccc(Br)o1	-4.3	-0.126	29.2	x	3.0	-6.46*
CO/N=C/NC(=O)NOCc1c(Cl)cccc1Cl	0.5	-1.2	31.5*	x	-1.4	-0.398
